Measured values taken from paper PMC4336329 (PLoS ONE, 2015).
Screen size: about 310,000 compounds; about 14,000 (4.5%) showed an effect of 50% or more. The effect is printed as a negative number. The full list was thinned out, with strong results kept by preference.

molecular target: human ether-à-go-go-related gene (hERG) potassium channel (human, UniProt Q12809); experiment: primary screen, population patch clamp on CHO cells stably expressing hERG; higher = less effect of the substance
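Note: peak tail current of the secondary pulse compared with the same well before compound.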

Chain of human ether-à-go-go-related gene (hERG) potassium channel (Q12809 whole entry, looked up): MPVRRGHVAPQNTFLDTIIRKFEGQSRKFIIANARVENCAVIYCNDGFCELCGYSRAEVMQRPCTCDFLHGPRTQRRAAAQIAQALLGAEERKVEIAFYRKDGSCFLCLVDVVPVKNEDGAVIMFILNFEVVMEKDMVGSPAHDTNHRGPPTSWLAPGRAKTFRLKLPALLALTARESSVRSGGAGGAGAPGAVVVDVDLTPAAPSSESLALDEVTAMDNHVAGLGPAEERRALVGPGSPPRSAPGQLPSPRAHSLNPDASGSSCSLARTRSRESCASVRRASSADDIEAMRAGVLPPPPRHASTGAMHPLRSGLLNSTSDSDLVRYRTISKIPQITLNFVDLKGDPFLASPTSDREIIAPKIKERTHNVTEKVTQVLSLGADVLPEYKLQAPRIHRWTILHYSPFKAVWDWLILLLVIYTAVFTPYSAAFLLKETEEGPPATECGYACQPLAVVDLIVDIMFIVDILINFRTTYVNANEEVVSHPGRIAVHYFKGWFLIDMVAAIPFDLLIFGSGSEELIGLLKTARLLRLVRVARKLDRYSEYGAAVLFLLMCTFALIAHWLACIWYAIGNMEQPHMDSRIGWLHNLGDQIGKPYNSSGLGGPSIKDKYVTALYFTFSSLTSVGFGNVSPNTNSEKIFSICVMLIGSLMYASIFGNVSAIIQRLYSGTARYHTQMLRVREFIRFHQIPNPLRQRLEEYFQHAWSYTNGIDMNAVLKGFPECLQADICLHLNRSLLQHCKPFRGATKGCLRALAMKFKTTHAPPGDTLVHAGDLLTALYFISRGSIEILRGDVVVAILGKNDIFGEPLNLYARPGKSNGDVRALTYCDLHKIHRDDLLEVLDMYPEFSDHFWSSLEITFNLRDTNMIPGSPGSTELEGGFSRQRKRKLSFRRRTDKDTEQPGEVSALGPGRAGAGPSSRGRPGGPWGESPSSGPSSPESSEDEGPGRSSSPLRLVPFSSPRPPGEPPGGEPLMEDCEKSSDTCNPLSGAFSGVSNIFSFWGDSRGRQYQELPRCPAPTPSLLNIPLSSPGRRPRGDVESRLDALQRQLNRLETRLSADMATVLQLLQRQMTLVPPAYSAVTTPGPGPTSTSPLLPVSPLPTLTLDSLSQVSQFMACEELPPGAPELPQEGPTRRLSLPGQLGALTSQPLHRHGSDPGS

Structure (SMILES) | hERG current change (%, negative = inhibition) at 10uM
Cc1ccc(C(=O)c2cc([N+](=O)[O-])ccc2N2CCN(C)CC2)cc1 | -64.5%
CSc1nc(N2CCN(Cc3ccc4c(c3)OCO4)CC2)c2ccccc2n1 | -16.7%
COc1ccc(-c2nn(-c3ccccc3)cc2CNCc2cccnc2)c(F)c1 | -28.1%
O=C(COc1coc(CN2CCN(c3ccc(F)cc3)CC2)cc1=O)NC1CCCC1 | -53.1%
Cc1ccc(OCc2nc3ccccc3[nH]2)cc1 | -9.02%
COc1ccccc1C(=O)N1CCC(N2CCN(c3ccccc3)CC2)CC1 | -8.58%
CC(C)CC(C(=O)N1CCOCC1)N1Cc2ccccc2C1=O (stereo not shown) | 29.3%
C=CCN1C(=O)C2C(C(=O)NC)C3C=CC2(O3)C1C(=O)NCc1ccc(OC)cc1 (stereo not shown) | 0.24%
CC(=O)Nc1ccc(S(=O)(=O)N2CCCC2C(=O)Nc2ccc(F)cc2)cc1 (stereo not shown) | 11.2%
Cc1ccccc1Nc1cc(C(=O)NCC2CCCO2)c2ccccc2n1 (stereo not shown) | -15.6%
CCc1ccc(C(=O)COC(=O)CNC(=O)c2ccco2)cc1 | -18.2%
COc1cc(Cl)c(C)cc1NC(=O)c1ccc2c(c1)OCO2 | 19%
CCOc1ccc(N2CC(C(=O)N3CCCCCC3)CC2=O)cc1 (stereo not shown) | -7.34%
CCCC(CCC(=O)Nc1ccn(-c2ccccc2)n1)C(=O)O (stereo not shown) | 4.5%
Cc1cc(C)c(C(=O)N(CCN(C)C)CC2CCCN(Cc3ccccc3F)C2)o1 (stereo not shown) | 7.61%
Cc1c(C(=O)O)cccc1-c1ccc(/C=N/Nc2ccc(Br)cc2)o1 | 30.2%
CCOC(=O)C1=C(C)N(C)C(=S)NC1c1cc(OC)ccc1OC (stereo not shown) | 3.73%
O=C(C[n+]1ccccc1)N/N=C/c1ccc(Cl)cc1.[Cl-] | -5.76%
Cc1ccc(CN(C)C(=O)c2c(C)nn(-c3ccccc3)c2C)cc1 | 8.12%
COCCn1c(SCC(=O)Nc2sc(C)c(C)c2C#N)nnc1-c1ccc(OC)cc1 | -52.1%
COc1ccc(N(C)S(=O)(=O)c2cccc(C(=O)Nc3nc(C)c(C(C)=O)s3)c2)cc1 | 7.14%
Cc1cc(C)n2nc(C(=O)N3CCCC(Nc4ccc(F)c(F)c4)C3)cc2n1 (stereo not shown) | 5.05%
O=C(CSc1nnc(-c2ccccc2)n1-c1ccccc1)c1ccc[nH]1 | 16.4%
Cc1ncc(CN2CCCC(C(=O)Nc3ccc(-c4cccc(F)c4)cc3)C2)cn1 (stereo not shown) | -73.2%
CC1Cc2ccccc2N1C(=O)COC(=O)C1(c2ccccc2F)CCCC1 (stereo not shown) | -5.21%

Structure (SMILES) | hERG current change (%, negative = inhibition) at 10uM
O=C(NNC1=C(C(=O)C(F)(F)F)CCC1)c1ccccc1Cl | 13%
COC(=O)c1ccccc1NC(=O)N1CCN(S(=O)(=O)c2ccc(Cl)cc2)CC1 | 7.58%
O=C(CCc1nc2ccccc2c(=O)[nH]1)NC1CCN(Cc2ccccc2)CC1 | -0.782%
COc1ccc(-c2noc3c2-c2nc(-c4cccc(C)c4)sc2CC3)cc1 | 7.57%
COc1ccc(Nc2nc3ccccc3n2C)cc1 | 11.3%
C=CCNC(=S)Nc1ccccc1 | -8.73%
Cc1cc(C(=O)CN2CCN(CC(=O)Nc3cccc(F)c3)CC2)c(C)n1C1CC1 | -56.2%
CCOC(=O)C1(Cc2ccccc2C(F)(F)F)CCN(C(=O)c2cc(C(C)=O)n[nH]2)CC1 | -57.2%
COc1ccc(N2CCN(CCNC(=O)Nc3ccc(Cl)cc3)CC2)cc1 | -60.7%
CCn1c(CCNC(=O)c2ccc(OC)cc2)nnc1SCC(=O)Nc1ccccc1F | -22.7%
Nc1c(Cl)cc(C2=NCCn3c2c2ccc(C(F)(F)F)cc2[n+]3[O-])cc1Cl | -26.1%
O=[N+]([O-])c1ccc(CN2CCN(c3nc4ccccc4s3)CC2)cc1 | -1.07%
CC1CCN(C(=O)C(NS(=O)(=O)c2cccc3nsnc23)c2ccccc2)CC1 (stereo not shown) | -69.5%
Cc1cccc(C(=O)OCCN2CCOCC2)c1.Cl | 12.3%
O=C1O/C(=C\c2ccccc2)c2ccccc21 | -57.8%
O=C(COc1ccc(CO)cc1)Nc1ccc(F)cc1 | 0.156%
Cc1ccccc1NC(=S)N(CCN1CCOCC1)Cc1ccccc1F | 30.1%
Cc1ccc(C)c(NC(=S)N(Cc2cccc(Br)c2)CC2CCC(C(=O)O)CC2)c1 (stereo not shown) | 2.11%
[N-]=[N+]=NC[C@H](Cc1ccccc1)N1CC[C@@H](NC(=O)OCc2ccccc2)CCC1=O | -52.5%
CSCC(=O)N1CCC(n2nccc2NC(=O)CCc2ccccc2)CC1 | 12.1%
Cc1ccc(CN2CCCC(CO)(Cc3ccccc3C)C2)s1 (stereo not shown) | -37.7%
Nc1nc(SCC(=O)Nc2ccc([N+](=O)[O-])cc2Br)n[nH]1 | 3.65%
CCCC(c1nnnn1Cc1ccco1)N1CCN(C2CCCC2)CC1 (stereo not shown) | -31%
CC1CCN(CCCOc2ccc(Cl)cc2Br)CC1 | -76.3%
